# From paper PMC7862700, “An all-to-all approach to the identification of sequence-specific readers for epigenetic DNA modifications on cytosine”
# Tests used:
# Experiment in all cases: DAPPL (digital affinity profiling via proximity ligation, sequencing); 10 mM Tris-HCl pH 7.5, 50 mM NaCl, 1 mM DTT, 4% glycerol, room temperature, 30 min; GST-TFs on glutathione beads, 16-mer random dsDNA library, 0.1% formaldehyde crosslink after washing; high values mean tight binding
# Details in all cases: protein: recombinant; tags: N-terminal GST; dsDNA, one strand shown
# FLI1 = target: T1, FLI1 (Homo sapiens, UniProt Q01543 1-452)
# T1 sequence: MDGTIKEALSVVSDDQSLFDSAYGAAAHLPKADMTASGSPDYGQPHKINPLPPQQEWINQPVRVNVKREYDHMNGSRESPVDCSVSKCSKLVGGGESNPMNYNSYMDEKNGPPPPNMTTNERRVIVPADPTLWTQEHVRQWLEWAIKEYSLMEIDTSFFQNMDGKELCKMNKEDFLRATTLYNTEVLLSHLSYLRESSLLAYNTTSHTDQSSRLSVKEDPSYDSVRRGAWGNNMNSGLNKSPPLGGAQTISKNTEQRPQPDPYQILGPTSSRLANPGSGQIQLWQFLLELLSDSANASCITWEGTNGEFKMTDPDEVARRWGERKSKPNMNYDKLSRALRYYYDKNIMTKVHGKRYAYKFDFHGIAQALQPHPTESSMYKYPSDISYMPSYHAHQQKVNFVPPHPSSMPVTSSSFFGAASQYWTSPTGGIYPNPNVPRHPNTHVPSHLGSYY
# Method in brief: (§1)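 Binding signal is given per hexamer as its read frequency for a factor divided by its frequency in the tag-only sample. GST-fused human transcription factors were expressed in yeast, captured on glutathione beads, barcoded with DNA and pooled with that sample, then incubated with 200 nmole of a 16-mer random double-stranded DNA library in Tris/NaCl/DTT/glycerol buffer for 30 min at room temperature. The pools were then washed, crosslinked, proximity-ligated, amplified by PCR and sequenced on an Illumina NextSeq500.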
# ELK1 = target: T2, ELK1 (Homo sapiens, UniProt P19419 1-428)
# T2 sequence: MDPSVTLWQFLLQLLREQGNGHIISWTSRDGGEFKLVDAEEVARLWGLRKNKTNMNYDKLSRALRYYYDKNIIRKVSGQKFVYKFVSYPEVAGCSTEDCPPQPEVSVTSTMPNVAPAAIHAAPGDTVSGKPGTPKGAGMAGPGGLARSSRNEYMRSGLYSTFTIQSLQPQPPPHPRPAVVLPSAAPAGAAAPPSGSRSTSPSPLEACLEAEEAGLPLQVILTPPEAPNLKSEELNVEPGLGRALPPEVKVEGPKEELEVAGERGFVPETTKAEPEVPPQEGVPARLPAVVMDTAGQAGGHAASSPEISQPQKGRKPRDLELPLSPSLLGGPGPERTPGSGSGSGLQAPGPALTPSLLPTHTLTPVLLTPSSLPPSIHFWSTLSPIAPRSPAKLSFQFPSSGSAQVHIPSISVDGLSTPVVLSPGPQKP
# Method in brief: as §1
# GABPA = target: T3, GABPA (Homo sapiens, UniProt Q06546 1-454)
# T3 sequence: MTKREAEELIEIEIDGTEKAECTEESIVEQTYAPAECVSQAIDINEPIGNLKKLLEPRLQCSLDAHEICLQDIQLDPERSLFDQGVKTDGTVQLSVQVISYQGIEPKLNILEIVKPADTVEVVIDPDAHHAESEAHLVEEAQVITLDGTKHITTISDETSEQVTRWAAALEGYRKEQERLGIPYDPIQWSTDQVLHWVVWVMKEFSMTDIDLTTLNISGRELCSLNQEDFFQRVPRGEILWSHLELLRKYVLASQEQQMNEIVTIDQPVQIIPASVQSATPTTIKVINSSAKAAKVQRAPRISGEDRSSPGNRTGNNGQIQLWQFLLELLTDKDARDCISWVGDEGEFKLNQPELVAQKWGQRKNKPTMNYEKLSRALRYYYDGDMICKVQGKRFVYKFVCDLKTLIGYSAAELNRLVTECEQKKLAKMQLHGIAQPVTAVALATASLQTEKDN
# Method in brief: as §1
# ERG = target: T4, ERG (Homo sapiens, UniProt P11308 1-479)
# T4 sequence: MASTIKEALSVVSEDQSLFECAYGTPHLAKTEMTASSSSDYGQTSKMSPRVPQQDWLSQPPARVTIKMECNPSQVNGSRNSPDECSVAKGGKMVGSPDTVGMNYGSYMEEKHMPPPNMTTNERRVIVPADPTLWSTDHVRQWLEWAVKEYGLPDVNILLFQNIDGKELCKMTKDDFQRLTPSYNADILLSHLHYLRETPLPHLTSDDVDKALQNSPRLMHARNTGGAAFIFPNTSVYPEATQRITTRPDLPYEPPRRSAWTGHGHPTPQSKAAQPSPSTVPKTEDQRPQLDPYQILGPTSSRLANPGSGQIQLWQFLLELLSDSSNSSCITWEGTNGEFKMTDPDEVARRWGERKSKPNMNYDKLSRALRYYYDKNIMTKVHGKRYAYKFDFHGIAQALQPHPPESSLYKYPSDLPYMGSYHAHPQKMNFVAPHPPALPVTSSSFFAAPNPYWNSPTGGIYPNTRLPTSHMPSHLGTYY
# Method in brief: as §1
# ELF1 = ELF1 (Homo sapiens, UniProt P32519 1-619)
# Method in brief: as §1
# EHF = target: T5, EHF (Homo sapiens, UniProt Q9NZC4 1-300)
# T5 sequence: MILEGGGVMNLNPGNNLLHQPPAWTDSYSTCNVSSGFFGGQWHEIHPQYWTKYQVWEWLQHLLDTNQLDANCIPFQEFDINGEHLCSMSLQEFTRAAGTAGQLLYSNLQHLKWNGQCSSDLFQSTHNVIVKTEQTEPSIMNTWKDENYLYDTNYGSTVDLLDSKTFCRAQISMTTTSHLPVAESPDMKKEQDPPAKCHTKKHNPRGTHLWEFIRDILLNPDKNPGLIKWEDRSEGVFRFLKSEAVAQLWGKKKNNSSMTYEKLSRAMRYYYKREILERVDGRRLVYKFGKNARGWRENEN
# Method in brief: as §1
# SPI1 = SPI1 (Homo sapiens, UniProt P17947 1-270)
# Method in brief: as §1
# SPIB = SPIB (Homo sapiens, UniProt Q01892 1-262)
# Method in brief: as §1
# ELK3 = target: T6, ELK3 (Homo sapiens, UniProt P41970 1-407)
# T6 sequence: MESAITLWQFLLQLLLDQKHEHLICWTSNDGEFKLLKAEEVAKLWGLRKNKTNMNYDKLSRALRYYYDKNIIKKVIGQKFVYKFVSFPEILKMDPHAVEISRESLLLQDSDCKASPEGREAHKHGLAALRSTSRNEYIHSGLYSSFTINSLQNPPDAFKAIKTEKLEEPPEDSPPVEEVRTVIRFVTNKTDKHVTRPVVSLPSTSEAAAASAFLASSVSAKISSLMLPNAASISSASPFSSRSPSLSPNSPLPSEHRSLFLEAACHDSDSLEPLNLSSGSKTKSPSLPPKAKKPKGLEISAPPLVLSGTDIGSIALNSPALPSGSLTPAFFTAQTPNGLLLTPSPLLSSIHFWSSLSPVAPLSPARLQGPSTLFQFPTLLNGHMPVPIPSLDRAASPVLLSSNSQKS
# Method in brief: as §1
# FEV = target: T7, FEV (Homo sapiens, UniProt Q99581 1-238)
# T7 sequence: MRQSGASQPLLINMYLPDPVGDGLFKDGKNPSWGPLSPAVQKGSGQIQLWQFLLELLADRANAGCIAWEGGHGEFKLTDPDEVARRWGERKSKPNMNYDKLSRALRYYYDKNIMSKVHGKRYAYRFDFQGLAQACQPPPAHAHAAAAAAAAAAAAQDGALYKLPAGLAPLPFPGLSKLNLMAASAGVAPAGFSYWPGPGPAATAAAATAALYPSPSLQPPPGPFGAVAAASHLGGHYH
# Method in brief: as §1
# ETV5 = ETV5 (Homo sapiens, UniProt P41161 1-510)
# Method in brief: as §1
# SPIC = target: T8, SPIC (Homo sapiens, UniProt Q8N5J4 1-248)
# T8 sequence: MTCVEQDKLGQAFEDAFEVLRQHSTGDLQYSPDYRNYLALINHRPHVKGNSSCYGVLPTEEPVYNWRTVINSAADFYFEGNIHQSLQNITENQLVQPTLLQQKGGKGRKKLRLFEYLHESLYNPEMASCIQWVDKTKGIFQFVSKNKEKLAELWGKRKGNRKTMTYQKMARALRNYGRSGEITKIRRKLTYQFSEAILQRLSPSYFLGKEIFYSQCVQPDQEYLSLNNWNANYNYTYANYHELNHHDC
# Method in brief: as §1
# ELF4 = ELF4 (Homo sapiens, UniProt Q99607 1-663)
# Method in brief: as §1
# ELK4 = target: T9, ELK4 (Homo sapiens, UniProt P28324-2 1-405)
# T9 sequence: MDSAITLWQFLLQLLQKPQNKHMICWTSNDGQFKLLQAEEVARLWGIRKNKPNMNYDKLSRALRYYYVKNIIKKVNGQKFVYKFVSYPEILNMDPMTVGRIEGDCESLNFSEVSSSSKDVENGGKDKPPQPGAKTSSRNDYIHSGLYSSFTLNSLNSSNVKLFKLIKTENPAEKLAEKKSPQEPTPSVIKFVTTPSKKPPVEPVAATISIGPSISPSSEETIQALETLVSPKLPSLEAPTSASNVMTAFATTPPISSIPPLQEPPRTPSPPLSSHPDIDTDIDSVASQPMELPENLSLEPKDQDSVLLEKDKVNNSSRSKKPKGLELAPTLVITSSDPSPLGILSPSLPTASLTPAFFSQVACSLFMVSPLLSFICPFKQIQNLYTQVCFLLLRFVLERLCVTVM
# Method in brief: as §1
# ETV2 = target: T10, ETV2 (Homo sapiens, UniProt O00321 1-342)
# T10 sequence: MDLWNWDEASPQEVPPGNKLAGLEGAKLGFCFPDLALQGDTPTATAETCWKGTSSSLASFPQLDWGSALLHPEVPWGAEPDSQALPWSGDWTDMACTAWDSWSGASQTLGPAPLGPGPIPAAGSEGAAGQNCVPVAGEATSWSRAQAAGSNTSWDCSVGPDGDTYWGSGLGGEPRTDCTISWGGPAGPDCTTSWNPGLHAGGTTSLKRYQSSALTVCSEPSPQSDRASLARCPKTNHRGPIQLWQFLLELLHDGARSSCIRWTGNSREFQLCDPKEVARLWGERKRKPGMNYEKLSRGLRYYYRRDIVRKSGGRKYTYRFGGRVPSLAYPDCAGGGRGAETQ
# Method in brief: as §1
# ELF3 = target: T11, ELF3 (Homo sapiens, UniProt P78545 1-371)
# T11 sequence: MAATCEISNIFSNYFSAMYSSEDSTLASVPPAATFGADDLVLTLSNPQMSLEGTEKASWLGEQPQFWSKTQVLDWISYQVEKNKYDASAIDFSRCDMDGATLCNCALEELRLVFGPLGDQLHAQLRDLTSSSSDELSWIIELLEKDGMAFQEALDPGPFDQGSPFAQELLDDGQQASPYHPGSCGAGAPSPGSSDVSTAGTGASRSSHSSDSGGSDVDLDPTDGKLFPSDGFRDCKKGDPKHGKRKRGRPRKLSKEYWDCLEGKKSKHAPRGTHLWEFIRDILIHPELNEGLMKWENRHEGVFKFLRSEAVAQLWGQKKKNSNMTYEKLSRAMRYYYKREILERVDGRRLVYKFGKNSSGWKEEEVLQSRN
# Method in brief: as §1
# ETV1 = ETV1 (Homo sapiens, UniProt P50549 1-477)
# Method in brief: as §1
# Chain of ETV5 (P41161 whole entry): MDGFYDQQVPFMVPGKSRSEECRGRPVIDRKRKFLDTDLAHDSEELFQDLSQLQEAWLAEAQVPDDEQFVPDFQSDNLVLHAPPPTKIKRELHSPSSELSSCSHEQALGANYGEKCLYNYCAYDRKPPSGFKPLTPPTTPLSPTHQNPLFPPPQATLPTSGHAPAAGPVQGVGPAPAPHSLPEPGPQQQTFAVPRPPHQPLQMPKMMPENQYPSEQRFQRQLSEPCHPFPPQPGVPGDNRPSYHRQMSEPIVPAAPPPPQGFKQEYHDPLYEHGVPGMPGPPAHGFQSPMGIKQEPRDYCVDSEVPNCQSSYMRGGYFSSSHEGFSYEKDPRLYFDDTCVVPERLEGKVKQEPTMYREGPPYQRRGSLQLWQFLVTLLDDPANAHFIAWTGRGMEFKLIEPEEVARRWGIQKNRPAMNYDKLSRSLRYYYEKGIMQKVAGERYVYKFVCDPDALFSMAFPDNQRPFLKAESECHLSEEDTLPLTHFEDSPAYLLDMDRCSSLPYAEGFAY
# Chain of SPIB (Q01892 whole entry): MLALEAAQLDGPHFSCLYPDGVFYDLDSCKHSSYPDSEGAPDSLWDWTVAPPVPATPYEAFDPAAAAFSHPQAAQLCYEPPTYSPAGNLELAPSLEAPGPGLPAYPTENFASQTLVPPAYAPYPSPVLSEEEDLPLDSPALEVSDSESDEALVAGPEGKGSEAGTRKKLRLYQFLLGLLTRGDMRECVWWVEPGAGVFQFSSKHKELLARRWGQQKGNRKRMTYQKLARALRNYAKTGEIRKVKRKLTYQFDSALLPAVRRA
# Chain of ETV1 (P50549 whole entry): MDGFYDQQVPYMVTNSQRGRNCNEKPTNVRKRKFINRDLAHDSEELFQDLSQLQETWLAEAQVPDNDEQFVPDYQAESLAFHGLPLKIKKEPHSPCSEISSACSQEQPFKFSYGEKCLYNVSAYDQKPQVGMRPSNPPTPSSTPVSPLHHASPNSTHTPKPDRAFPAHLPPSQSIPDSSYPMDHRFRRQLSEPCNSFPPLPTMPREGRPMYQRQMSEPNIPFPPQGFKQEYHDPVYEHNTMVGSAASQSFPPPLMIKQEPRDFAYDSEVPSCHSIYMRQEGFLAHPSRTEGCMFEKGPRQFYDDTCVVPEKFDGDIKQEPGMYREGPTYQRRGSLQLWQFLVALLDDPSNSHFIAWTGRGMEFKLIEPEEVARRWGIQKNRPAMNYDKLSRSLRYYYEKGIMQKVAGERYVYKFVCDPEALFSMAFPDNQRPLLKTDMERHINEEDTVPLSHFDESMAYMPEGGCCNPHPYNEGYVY
# Chain of ELF1 (P32519 whole entry): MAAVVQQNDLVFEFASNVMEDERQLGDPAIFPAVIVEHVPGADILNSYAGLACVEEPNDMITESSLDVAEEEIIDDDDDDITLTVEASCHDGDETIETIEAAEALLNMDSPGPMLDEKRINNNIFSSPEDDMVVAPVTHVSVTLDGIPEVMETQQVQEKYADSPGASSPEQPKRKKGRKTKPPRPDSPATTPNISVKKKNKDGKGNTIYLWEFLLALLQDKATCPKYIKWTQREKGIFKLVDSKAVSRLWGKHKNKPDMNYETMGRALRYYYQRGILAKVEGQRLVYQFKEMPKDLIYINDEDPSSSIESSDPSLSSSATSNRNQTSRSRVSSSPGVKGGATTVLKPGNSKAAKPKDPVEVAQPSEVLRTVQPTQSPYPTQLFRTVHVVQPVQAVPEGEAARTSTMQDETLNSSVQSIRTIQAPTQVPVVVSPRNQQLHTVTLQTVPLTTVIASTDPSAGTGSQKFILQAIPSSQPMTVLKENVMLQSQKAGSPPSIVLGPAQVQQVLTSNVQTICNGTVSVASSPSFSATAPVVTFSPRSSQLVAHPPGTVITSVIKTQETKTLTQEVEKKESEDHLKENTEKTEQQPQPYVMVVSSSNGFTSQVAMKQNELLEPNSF
# Chain of ELF4 (Q99607 whole entry): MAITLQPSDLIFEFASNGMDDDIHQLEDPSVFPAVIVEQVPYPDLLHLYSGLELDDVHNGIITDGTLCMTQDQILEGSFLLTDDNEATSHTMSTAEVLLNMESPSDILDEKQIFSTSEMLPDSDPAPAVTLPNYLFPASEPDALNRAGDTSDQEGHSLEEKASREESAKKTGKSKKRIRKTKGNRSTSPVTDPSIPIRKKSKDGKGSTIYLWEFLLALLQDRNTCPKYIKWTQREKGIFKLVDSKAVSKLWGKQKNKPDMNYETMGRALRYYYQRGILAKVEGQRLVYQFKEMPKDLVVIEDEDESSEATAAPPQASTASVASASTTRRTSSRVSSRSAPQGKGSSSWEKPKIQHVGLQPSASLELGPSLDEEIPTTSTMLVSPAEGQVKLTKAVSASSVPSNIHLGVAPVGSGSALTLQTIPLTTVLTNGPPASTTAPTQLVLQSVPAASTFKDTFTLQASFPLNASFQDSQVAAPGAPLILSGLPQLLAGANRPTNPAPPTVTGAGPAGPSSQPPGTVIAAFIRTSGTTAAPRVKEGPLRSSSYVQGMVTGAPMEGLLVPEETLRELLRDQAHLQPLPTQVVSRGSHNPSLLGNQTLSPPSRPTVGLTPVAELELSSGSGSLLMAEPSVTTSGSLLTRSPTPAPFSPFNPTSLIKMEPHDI
Sequence,binding signal (FLI1),binding signal (ELK1),binding signal (GABPA),binding signal (ERG),binding signal (ELF1),binding signal (EHF),binding signal (SPI1),binding signal (SPIB),binding signal (ELK3),binding signal (FEV),binding signal (ETV5),binding signal (SPIC),binding signal (ELF4),binding signal (ELK4),binding signal (ETV2),binding signal (ELF3),binding signal (ETV1)
CGGATA,"1.15 fold enrichment (6-mer frequency, TF over GST control)","1.27 fold enrichment (6-mer frequency, TF over GST control)","1.09 fold enrichment (6-mer frequency, TF over GST control)","1.5 fold enrichment (6-mer frequency, TF over GST control)","1.16 fold enrichment (6-mer frequency, TF over GST control)","1.19 fold enrichment (6-mer frequency, TF over GST control)","1.1 fold enrichment (6-mer frequency, TF over GST control)","1.15 fold enrichment (6-mer frequency, TF over GST control)","1.33 fold enrichment (6-mer frequency, TF over GST control)","2.83 fold enrichment (6-mer frequency, TF over GST control)","1.34 fold enrichment (6-mer frequency, TF over GST control)","1.2 fold enrichment (6-mer frequency, TF over GST control)","1.03 fold enrichment (6-mer frequency, TF over GST control)","1.16 fold enrichment (6-mer frequency, TF over GST control)","1.23 fold enrichment (6-mer frequency, TF over GST control)","1.31 fold enrichment (6-mer frequency, TF over GST control)","1.26 fold enrichment (6-mer frequency, TF over GST control)"
CGCCGC,"1.35 fold enrichment (6-mer frequency, TF over GST control)","1.1 fold enrichment (6-mer frequency, TF over GST control)","1.19 fold enrichment (6-mer frequency, TF over GST control)","1.06 fold enrichment (6-mer frequency, TF over GST control)","1.14 fold enrichment (6-mer frequency, TF over GST control)","1.27 fold enrichment (6-mer frequency, TF over GST control)","1.11 fold enrichment (6-mer frequency, TF over GST control)","1.11 fold enrichment (6-mer frequency, TF over GST control)","1.32 fold enrichment (6-mer frequency, TF over GST control)","1.24 fold enrichment (6-mer frequency, TF over GST control)","1.13 fold enrichment (6-mer frequency, TF over GST control)","1.22 fold enrichment (6-mer frequency, TF over GST control)","1.26 fold enrichment (6-mer frequency, TF over GST control)","1.05 fold enrichment (6-mer frequency, TF over GST control)","1.03 fold enrichment (6-mer frequency, TF over GST control)","1.26 fold enrichment (6-mer frequency, TF over GST control)","1.29 fold enrichment (6-mer frequency, TF over GST control)"
